# Laboratory results as given in PubChem BioAssay (EPA / NIEHS).
# Several values for one entry are separate records, joined by “and”; a condition that tells them apart may be missing. Equal entries are not always repeated. Inconclusive results are not listed. A structure can be active in one record and inactive in another. Activity calls are given as the source filed them. Rule for the calls, unless noted: active = hit-call score of the fitted dose curve at least 0.9, where 1 is the maximum; inactive = score below 0.9.
# Assays:
# [1] = target: Nuclear respiratory factor 1 (Homo sapiens) (UniProt Q16656); test: ATG_NRF1_CIS: Attagene CIS-FACTORIAL HepG2 Assay for human Nuclear Respiratory Factor 1 (NRF1) Orphan Gene (AID 2282987); settings: HepG2 NRF1 cis-element reporter, Attagene multiplex; actives raise or lower the signal
# Chain of Nuclear respiratory factor 1 (Homo sapiens) (Q16656 whole entry, looked up): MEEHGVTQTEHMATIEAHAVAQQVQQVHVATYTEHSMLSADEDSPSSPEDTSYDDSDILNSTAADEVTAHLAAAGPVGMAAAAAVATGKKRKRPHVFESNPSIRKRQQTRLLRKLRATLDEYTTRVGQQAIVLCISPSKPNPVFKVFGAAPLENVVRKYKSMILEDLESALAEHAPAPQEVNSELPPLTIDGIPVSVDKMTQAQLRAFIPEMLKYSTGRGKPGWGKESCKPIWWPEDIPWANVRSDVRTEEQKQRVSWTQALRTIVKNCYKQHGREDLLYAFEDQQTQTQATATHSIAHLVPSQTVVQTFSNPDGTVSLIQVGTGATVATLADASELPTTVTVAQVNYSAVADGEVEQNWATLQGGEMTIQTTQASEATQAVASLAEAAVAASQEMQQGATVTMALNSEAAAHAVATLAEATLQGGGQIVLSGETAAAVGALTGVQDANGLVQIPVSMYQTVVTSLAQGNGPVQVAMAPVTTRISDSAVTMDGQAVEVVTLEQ
# Procedure, shortened: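 Transcriptional reporter readout, one component of a 52-endpoint multiplexed HepG2 panel. Exposure 24 h; mRNA detected via RT-PCR and fluorescent capillary electrophoresis; fitting in both directions against DMSO.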
# [2] = ATG_NFI_CIS: Attagene CIS-FACTORIAL HepG2 Assay for human Nuclear Factor I (NFI) (AID 2282989); settings: HepG2 cis-regulatory reporter, NFI response element transcription; actives raise or lower the signal
# Procedure, shortened: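 Reporter transcripts were measured by RT-PCR with fluorescent primer extension and capillary electrophoresis 24 h post-treatment. HepG2 cells carried transiently transfected cis-regulated reporter constructs reporting endogenous factor activity; gain or loss fitted against DMSO baseline.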
# [3] = target: Myc proto-oncogene protein (Homo sapiens) (UniProt P01106); test: ATG_Myc_CIS: Attagene CIS-FACTORIAL HepG2 Assay for human Myelocytomatosis (Myc) Proto-Oncogene Transcription Factor (AID 2282990); settings: HepG2, Attagene cis-reporter transcription factor activity; actives raise or lower the signal
# Chain of Myc proto-oncogene protein (Homo sapiens) (P01106 whole entry, looked up, the tested form may be a part): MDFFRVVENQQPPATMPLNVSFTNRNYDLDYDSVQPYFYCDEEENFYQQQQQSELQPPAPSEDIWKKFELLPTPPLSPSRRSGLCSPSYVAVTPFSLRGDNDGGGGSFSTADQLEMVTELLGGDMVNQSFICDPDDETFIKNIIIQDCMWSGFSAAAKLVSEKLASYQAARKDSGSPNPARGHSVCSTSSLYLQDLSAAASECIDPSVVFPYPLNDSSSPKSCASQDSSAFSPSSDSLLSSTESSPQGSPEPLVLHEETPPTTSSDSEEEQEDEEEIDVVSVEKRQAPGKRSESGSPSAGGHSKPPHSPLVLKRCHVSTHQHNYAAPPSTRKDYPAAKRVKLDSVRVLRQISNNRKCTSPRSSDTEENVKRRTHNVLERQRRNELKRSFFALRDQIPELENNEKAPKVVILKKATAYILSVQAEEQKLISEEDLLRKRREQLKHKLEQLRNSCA
# Procedure, shortened: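 Fluorescence intensity of reporter-specific cDNA fragments, separated by capillary electrophoresis, gives the signal. Transfected HepG2 cells carrying cis-promoter reporter constructs are incubated with compound for 24 h; DMSO serves as baseline.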
# [4] = ATG_NF_kB_CIS: Attagene CIS-FACTORIAL HepG2 Assay for human Nuclear Factor Kappa B (NF-kB) (AID 2282991); settings: HepG2 Attagene cis-factorial NF-kB reporter mRNA; actives raise or lower the signal
# Procedure, shortened: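 HepG2, transient multi-reporter transfection, cis promoter elements (endogenous TFs). 24 h exposure. Total RNA → RT → PCR → 6-FAM label → HpaI → CE. Gain/loss vs DMSO.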
# [5] = ATG_NRF2_ARE_CIS: Attagene CIS-FACTORIAL HepG2 Assay for human Nuclear Factor Erythroid 2 Related Factor 2 (NFR2) response to Antioxidant Response Elements (ARE) (AID 2282992); settings: HepG2 Attagene ARE/NRF2 reporter, transcription factor activity; actives raise or lower the signal;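 note: reporter mRNA level measured by RT-PCR and capillary electrophoresis fluorescence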
# Procedure, shortened: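 HepG2 cells transiently transfected with multiplexed cis-regulated reporter transcription units measure endogenous transcription factor activity. Reporter mRNA at 24 h is quantified by RT-PCR, fluorescent labelling and capillary electrophoresis, with bidirectional fitting relative to DMSO.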
# [6] = ATG_Oct_MLP_CIS: Attagene CIS-FACTORIAL HepG2 Assay for human Octamer-Binding Transcription Factor (Oct) (AID 2282993); settings: HepG2 Attagene cis-factorial Oct reporter, mRNA; actives raise or lower the signal
# Procedure, shortened: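 Readout is reporter transcript level from RT-PCR with fluorescent primer extension and capillary electrophoresis, fitted in both directions against DMSO. Transfected HepG2 reporter units report endogenous factor activity after 24 h dosing.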
# [7] = target: Cellular tumor antigen p53 (Homo sapiens) (UniProt P04637); test: ATG_p53_CIS: Attagene CIS-FACTORIAL HepG2 Assay for human p53 Transcription Factor (AID 2282994); settings: HepG2 p53 cis-element reporter, Attagene mRNA; actives raise or lower the signal
# Chain of Cellular tumor antigen p53 (Homo sapiens) (P04637 whole entry, looked up): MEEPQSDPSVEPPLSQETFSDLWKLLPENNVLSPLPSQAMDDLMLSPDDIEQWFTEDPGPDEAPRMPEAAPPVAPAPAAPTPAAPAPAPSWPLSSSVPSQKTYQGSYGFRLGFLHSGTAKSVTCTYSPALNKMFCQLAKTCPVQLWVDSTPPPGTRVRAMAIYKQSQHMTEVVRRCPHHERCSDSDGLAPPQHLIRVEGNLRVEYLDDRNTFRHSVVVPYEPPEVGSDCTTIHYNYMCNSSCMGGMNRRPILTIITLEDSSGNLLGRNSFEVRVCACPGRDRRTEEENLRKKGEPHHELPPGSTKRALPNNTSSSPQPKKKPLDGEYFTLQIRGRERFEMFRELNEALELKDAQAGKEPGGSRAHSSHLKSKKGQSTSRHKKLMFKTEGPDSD
# Procedure, shortened: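 HepG2 cells transiently transfected with multiplexed cis-regulated reporter transcription units read endogenous TF activity. After 24 h compound exposure, reporter mRNA was quantified by RT-PCR, fluorescent labelling, HpaI digestion and capillary electrophoresis; bidirectional fits versus DMSO baseline.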
# [8] = BSK_3C_TissueFactor: BioMAP Diversity Plus: 3C Assay for Tissue Factor Biomarker Activity (AID 2282997); settings: BioMAP 3C HUVEC, tissue factor biomarker readout; actives raise or lower the signal
# Procedure, shortened: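 Values derive from bidirectional curve fitting against DMSO of Tissue Factor ELISA signals, taken 24 h after dosing primary human umbilical vein endothelial cells.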
# [9] = BSK_3C_uPAR: BioMAP Diversity Plus: 3C Assay for Urokinase-type plasminogen activator receptor (uPAR) Biomarker Activity (AID 2282998); settings: BioMAP 3C HUVEC, uPAR biomarker ELISA; actives raise or lower the signal
# Procedure, shortened: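 Cell-surface uPAR on HUVEC (3C system) read by ELISA at 24 h post-treatment, with DMSO as baseline and fitting in both directions. Parallel cultures stained with SRB to flag overt cytotoxicity.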
# [10] = BSK_3C_VCAM1: BioMAP Diversity Plus: 3C Assay for Vascular cell adhesion molecule 1 (VCAM1) Biomarker Activity (AID 2282999); settings: BioMAP 3C HUVEC, VCAM1 ELISA, cytokine-stimulated; actives raise or lower the signal
# Procedure, shortened: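 Human umbilical vein endothelial cells (3C system), biomarker read by ELISA 24 h after dosing; bidirectional fit against DMSO baseline. Cytotoxicity tracked by SRB total-protein staining in parallel cultures at biomarker time.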
# [11] = BSK_4H_Eotaxin3: BioMAP Diversity Plus: 4H Assay for Eotaxin 3 Biomarker Activity (AID 2283000); settings: primary human endothelial cells (HUVEC); actives raise or lower the signal;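 for outcome: CCL26 protein level quantified by ELISA in parallel with SRB cytotoxicity check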
# Procedure, shortened: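 Endothelial primary cells (human umbilical vein) exposed to compound for 24 h. ELISA detection of Eotaxin-3.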
# [12] = target: human Peroxisome Proliferator-activated Receptor alpha (PPARa), PPARA (gene 5465) (UniProt Q07869); test: ATG_PPARa_TRANS: Attagene TRANS-FACTORIAL HepG2 Assay for human Peroxisome Proliferator-activated Receptor alpha (PPARa) (AID 2283001; active = hit-call score of the fitted dose curve at least 0.9, where 1 is the maximum)
# Chain of human Peroxisome Proliferator-activated Receptor alpha (PPARa), PPARA (gene 5465) (Q07869 whole entry, looked up, the tested form may be a part): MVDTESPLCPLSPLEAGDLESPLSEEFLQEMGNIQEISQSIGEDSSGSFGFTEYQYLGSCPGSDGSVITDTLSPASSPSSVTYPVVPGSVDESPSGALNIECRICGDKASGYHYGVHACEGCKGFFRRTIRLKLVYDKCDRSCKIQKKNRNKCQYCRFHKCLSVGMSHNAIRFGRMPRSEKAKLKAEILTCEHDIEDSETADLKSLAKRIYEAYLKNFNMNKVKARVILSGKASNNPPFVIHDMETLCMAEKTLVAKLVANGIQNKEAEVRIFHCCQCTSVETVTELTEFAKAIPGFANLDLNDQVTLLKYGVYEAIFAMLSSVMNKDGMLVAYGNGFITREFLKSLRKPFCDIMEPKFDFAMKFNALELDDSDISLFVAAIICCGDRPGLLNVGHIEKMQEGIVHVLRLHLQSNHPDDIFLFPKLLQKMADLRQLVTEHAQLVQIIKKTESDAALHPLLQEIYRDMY
# Procedure, shortened: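 Measures transcriptional activity of an exogenous chimeric PPARa-Gal4 protein in transiently transfected HepG2 cells after 24 h dosing. Reporter mRNA quantified via RT-PCR and capillary electrophoresis; DMSO served as negative control.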
# [13] = target: human Peroxisome Proliferator-activated Receptor delta (PPARd), PPARD (gene 5467) (UniProt Q03181); test: ATG_PPARd_TRANS: Attagene TRANS-FACTORIAL HepG2 Assay for human Peroxisome Proliferator-activated Receptor delta (PPARd) (AID 2283002; active = hit-call score of the fitted dose curve at least 0.9, where 1 is the maximum)
# Chain of human Peroxisome Proliferator-activated Receptor delta (PPARd), PPARD (gene 5467) (Q03181 whole entry, looked up, the tested form may be a part): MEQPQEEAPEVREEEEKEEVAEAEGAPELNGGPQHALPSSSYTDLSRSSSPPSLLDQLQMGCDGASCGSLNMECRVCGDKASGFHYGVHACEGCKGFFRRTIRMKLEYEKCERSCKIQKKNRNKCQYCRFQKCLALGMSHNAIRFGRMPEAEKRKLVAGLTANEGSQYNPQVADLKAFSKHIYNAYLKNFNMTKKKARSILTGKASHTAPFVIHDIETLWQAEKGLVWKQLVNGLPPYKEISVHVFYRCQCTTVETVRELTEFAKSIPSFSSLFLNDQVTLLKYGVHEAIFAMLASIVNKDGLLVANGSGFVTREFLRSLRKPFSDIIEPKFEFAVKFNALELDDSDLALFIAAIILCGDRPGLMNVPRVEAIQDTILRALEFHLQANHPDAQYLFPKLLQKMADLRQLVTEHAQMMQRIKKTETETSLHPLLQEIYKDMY
# Procedure, shortened: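 Fluorescence from capillary electrophoresis of labelled RT-PCR reporter fragments gives the signal; DMSO sets baseline. Cells: HepG2 transiently carrying GAL4-UAS reporter units plus chimeric nuclear receptor-Gal4 proteins, exposed to chemicals for 24 h.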
# [14] = read-out: Intercellular Adhesion Molecule 1 (ICAM1), ICAM1 (gene 3383); test: BSK_3C_ICAM1: BioMAP Diversity Plus: 3C Assay for Intercellular Adhesion Molecule 1 (ICAM1) Biomarker Activity (AID 2283003); settings: primary human endothelial cells (HUVEC); actives raise or lower the signal
# Procedure, shortened: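 Human vascular endothelial primary cells, 3C conditions, 24 h treatment. ICAM-1 by ELISA.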
# [15] = BSK_3C_Proliferation: Cell Proliferation Assessment in the BioMAP Diversity Plus: 3C Assay (AID 2283006); settings: primary human endothelial cells (HUVEC);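 for AC50: potency may reflect either rise or fall in cell number versus DMSO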
# Procedure, shortened: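 Proliferation of human vascular endothelial primary cells after 48 h dosing, quantified as SRB-stained protein at 560 nm relative to DMSO.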
# [16] = target: Peroxisome proliferator-activated receptor gamma (Homo sapiens) (UniProt P37231); test: ATG_PPARg_TRANS: Attagene TRANS-FACTORIAL HepG2 Assay for human Peroxisome Proliferator-activated Receptor-gamma (PPARg) (AID 2283007; active = hit-call score of the fitted dose curve at least 0.9, where 1 is the maximum)
# Chain of Peroxisome proliferator-activated receptor gamma (Homo sapiens) (P37231 whole entry, looked up): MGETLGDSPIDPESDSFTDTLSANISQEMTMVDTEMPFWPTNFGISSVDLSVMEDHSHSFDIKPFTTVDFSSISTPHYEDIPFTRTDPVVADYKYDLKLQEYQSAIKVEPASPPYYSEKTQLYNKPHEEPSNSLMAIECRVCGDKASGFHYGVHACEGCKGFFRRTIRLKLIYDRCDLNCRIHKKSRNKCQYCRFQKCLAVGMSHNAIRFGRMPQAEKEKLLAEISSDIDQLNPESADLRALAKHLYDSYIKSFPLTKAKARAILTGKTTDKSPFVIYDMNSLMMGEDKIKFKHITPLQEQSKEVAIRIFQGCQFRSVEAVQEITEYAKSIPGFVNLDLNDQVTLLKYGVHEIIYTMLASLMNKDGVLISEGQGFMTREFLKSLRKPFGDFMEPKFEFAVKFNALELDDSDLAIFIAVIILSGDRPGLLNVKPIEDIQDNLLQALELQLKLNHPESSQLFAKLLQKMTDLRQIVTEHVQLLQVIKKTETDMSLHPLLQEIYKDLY
# Procedure, shortened: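 Multiplexed reporter transcription units in HepG2, 24 h dosing, reporter transcripts quantified by fluorescent RT-PCR and capillary electrophoresis. Increase over DMSO scored.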
# [17] = target: Nuclear receptor subfamily 1 group I member 2 (Homo sapiens) (UniProt O75469); test: ATG_PXR_TRANS: Attagene TRANS-FACTORIAL HepG2 Assay for human Pregnane X Receptor (PXR) (AID 2283008; active = hit-call score of the fitted dose curve at least 0.9, where 1 is the maximum)
# Chain of Nuclear receptor subfamily 1 group I member 2 (Homo sapiens) (O75469 whole entry, looked up, the tested form may be a part): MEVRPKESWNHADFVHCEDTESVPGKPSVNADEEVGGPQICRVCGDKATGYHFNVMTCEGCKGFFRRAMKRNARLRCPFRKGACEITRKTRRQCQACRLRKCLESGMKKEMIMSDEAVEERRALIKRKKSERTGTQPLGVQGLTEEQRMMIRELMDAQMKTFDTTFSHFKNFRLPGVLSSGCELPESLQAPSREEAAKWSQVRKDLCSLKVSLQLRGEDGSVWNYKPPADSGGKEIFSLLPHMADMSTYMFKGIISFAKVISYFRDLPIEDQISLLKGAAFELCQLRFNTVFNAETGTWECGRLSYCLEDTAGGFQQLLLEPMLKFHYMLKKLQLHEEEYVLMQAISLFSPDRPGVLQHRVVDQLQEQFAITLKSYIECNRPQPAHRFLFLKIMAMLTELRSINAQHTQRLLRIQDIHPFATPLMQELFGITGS
# Procedure, shortened: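 HepG2 cells transiently transfected with multiple reporter units, here a PXR-GAL4 chimera driving a GAL4-UAS reporter; 24 h compound exposure. Reporter mRNA measured by RT-PCR, FAM labelling and capillary electrophoresis; gain of signal fitted against DMSO baseline.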
# [18] = target: human Retinoic Acid Receptor gamma (RARg), RARG (gene 5916) (UniProt P13631); test: ATG_RARg_TRANS: Attagene TRANS-FACTORIAL HepG2 Assay for human Retinoic Acid Receptor gamma (RARg) (AID 2283009; active = hit-call score of the fitted dose curve at least 0.9, where 1 is the maximum)
# Chain of human Retinoic Acid Receptor gamma (RARg), RARG (gene 5916) (P13631 whole entry, looked up, the tested form may be a part): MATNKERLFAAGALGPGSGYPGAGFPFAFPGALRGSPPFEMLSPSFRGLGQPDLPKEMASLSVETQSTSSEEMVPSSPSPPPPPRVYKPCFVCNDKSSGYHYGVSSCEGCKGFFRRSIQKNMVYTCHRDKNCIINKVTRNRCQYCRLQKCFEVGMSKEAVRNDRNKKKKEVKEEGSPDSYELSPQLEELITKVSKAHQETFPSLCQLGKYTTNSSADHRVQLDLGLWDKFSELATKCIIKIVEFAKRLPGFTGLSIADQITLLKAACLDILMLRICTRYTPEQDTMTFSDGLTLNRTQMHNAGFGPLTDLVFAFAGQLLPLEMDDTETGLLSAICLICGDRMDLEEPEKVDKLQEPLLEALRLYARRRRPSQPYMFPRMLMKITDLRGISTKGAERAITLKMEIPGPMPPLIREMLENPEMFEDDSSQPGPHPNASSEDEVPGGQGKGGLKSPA
# Procedure, shortened: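 HepG2, RARg-GAL4 TRANS system, 24 h exposure; reporter mRNA by RT-PCR + CE fluorescence; increase over DMSO.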
structure (smiles),measurement,setting,value
ClC1=C(Cl)C(Cl)(Cl)C(Cl)=C1Cl,AC50,[1],14 µM (active) and 9.06 µM (active)
same,AC50,[2],15.3 µM (active) and 7.42 µM (active)
same,outcome,[3],inactive
same,AC50,[4],8.6 µM (active) and 5.05 µM (active)
same,AC50,[5],3.07 µM (active) and 6.04 µM (active)
same,AC50,[6],13.4 µM (active) and 6.26 µM (active)
same,AC50,[7],17.4 µM (active) and 11.1 µM (active)
same,AC50,[8],5.07 µM (active)
same,AC50,[9],5.21 µM (active)
same,AC50,[10],5.82 µM (active)
same,AC50,[11],7.45 µM (active)
same,outcome,[12],inactive
same,outcome,[13],inactive
same,AC50,[14],6.79 µM (active)
same,AC50,[15],3.29 µM (active)
same,outcome,[16],inactive
same,outcome,[17],inactive
same,outcome,[18],inactive
CC#C[C@]1(O)CC[C@H]2[C@@H]3CCC4=CC(=O)CCC4=C3[C@@H](c3ccc(N(C)C)cc3)C[C@@]21C,AC50,[1],170 µM (active)
same,outcome,[1],inactive
same,AC50,[2],153 µM (active) and 64.1 µM (active) and 34.2 µM (active)
same,outcome,[2],inactive
same,AC50,[3],160 µM (active) and 100 µM (active)
same,outcome,[3],inactive
same,AC50,[4],67.9 µM (active)
same,outcome,[4],inactive
same,AC50,[5],28.1 µM (active) [middle of 4 runs]
same,outcome,[8],inactive
same,AC50,[9],31.2 µM (active)
same,AC50,[10],32.2 µM (active)
same,AC50,[11],38.1 µM (active)
same,outcome,[13],inactive
same,outcome,[14],inactive
same,AC50,[15],28.6 µM (active)
same,AC50,[16],193 nM (active) [middle of 4 runs]
same,AC50,[17],777 nM (active) and 356 nM (active) and 928 nM (active)
same,outcome,[17],inactive
CC(C)(C)c1cc(C(C)(C)C)c(O)c(C(C)(C)C)c1,outcome,[1],inactive
same,AC50,[2],54.2 µM (active)
same,outcome,[2],inactive
same,outcome,[3],inactive
same,AC50,[5],49.6 µM (active) and 57.1 µM (active)
same,AC50,[6],27.6 µM (active) and 43.2 µM (active)
same,outcome,[7],inactive
same,outcome,[8],inactive
same,outcome,[9],inactive
same,outcome,[10],inactive
same,outcome,[11],inactive
same,outcome,[13],inactive
same,outcome,[14],inactive
same,outcome,[15],inactive
same,outcome,[16],inactive
same,outcome,[17],inactive
